Among the data in PubChem BioAssay (NCI) are growth values, retold here.

Each structure is given as a SMILES string. This is part of a sample that, as a whole, favours compounds with a hit. Of some 83,000 tested, about 20% had one in any assay.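 Assay: single dose, 48 h. Readout: percent growth (0 = no net growth; negative = cell death). Active: <10.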 Values without a mark were called inactive. Active and inactive are the calls of the source.

Common to all, as to experiment: NCI-60 one-dose screen, 48 h (100 = growth as untreated, 0 = no growth, -100 = all killed)
Common to all, as to conditions: 10 µM unless noted

In test [1] the test system is SK-MEL-2 melanoma.
The test system of test [2] is EKVX NSCLC.
For test [3], the system named is SN12C renal.
Test [4] deals with UO-31 renal.
The subject of test [5] is TK-10 renal.
The test system of test [6] is ACHN renal.
The test system of test [7] is CAKI-1 renal.
For test [8], the system named is A498 renal.
Test [9] has as its system CCRF-CEM leukemia.
Test [10] relates to MOLT-4 leukemia.
Test [11] has as its system SR leukemia.
In test [12] the test system is RPMI-8226 leukemia.
The test system of test [13] is OVCAR-8 ovarian.
Test [14] relates to OVCAR-5 ovarian.
Test [15] relates to OVCAR-4 ovarian.
Test [16] relates to SK-OV-3 ovarian.
Test [17] deals with IGROV1 ovarian.
Test [18] concerns OVCAR-3 ovarian.
In test [19] the test system is HS 578T breast.
The subject of test [20] is NCI/ADR-RES ovarian.

On to `CN(C)c1ccc(-c2ccc3c(c2)c(-c2ccccc2)nc(=O)n3C)cn1`, for which the growth was 26.8% in [1]; 69.6% in [2]; 42.6% in test [3]; 42.3% in test [4]; 56.4% in test [5]; 49.9% in [6]. Moreover, the growth in [7] was 34.7%; in [8] it was 25.8%; in [9] it was 13%; in test [10] it was 29.9%; in [11], 16.7%; in test [12], 2.69% (active). The growth in test [13] is 54%; in test [14] it was 53.2%; in [15], 74.6%; in test [16] it was 38.6%; in [17], 49.1%; in test [18], 13.1%. In addition, the growth in [19] is 41.2%; in test [20] it was 27.2%.
With `CO[C@H]1CC(=O)n2c3ccccc3c3c4c(c5c6ccccc6n1c5c32)C(=O)NC4=O`, the growth is 70.5% in [1]; 71.8% in test [2]; 65.6% in [3]; 71.3% in test [4]; 37.3% in test [5]; 68.1% in test [6]. The growth in test [7] is 58.1%; in test [8], 56.2%; in test [9], 78.3%; in [10], 74.9%; in test [11], 20.8%; in [12], 88%. Besides, the growth in test [13] is 37.1%; in test [14], 120%; in [15] it was 24.6%; in [16] it was 68.1%; in test [17] it was 37.3%; in [18], 56.1%. Besides, the growth was 27.6% in test [19] and 36.2% in test [20].
`COc1ccc(-c2nn(-c3ccccc3)cc2/C=C/C(=O)NNC(=O)Nc2ccc(C)cc2)cc1`: the growth in test [1] was 102%; in test [2] it was 97.2%; in test [3], 97%; in [4], 84.2%; in [5] it was 99%; in test [6], 102%. The growth in [7] was 91.5%; in test [8] it was 109%; in [9], 47.4%; in [10] it was 43%; in [11], 64%; in test [12], 93.3%. Moreover, the growth in test [13] was 98.1%; in test [14] it was 103%; in [15], 101%; in test [16] it was 92.8%; in test [17], 93%; in [18] it was 107%. Besides, the growth was 99.7% in test [19] and 92.8% in [20].
In the case of `CC(C)(C)n1cc(-c2ccnc(NCCNS(=O)(=O)c3ccc(O)cc3)c2)c(-c2cccc(O)c2)n1`, the growth in test [1] was 108%; in test [2], 104%; in test [3], 98.3%; in test [4], 91.2%; in test [5] it was 116%; in test [6] it was 98.2%. In addition, the growth in test [7] is 103%; in [8], 88.8%; in test [9], 92.7%; in test [10], 95.1%; in test [11], 88%; in test [12] it was 80%. In addition, the growth in [13] is 96%; in test [14] it was 97.1%; in [15], 94.1%; in test [16] it was 116%; in [17] it was 112%; in test [18], 114%. Also, the growth in [19] is 97.6%; in test [20], 107%.
Take `C=Cc1cnc(Nc2ccc(OC)cc2)nc1NCCCNC(=O)C1CCC1`: the growth in [1] is 87%; in test [2], 56.8%; in test [3] it was 20.6%; in test [4], 10.2%; in test [5], 26%; in [6] it was 41.5%. For the same compound, the growth in [7] was 14.4%; in [8], 47.3%; in test [9] it was 28%; in test [10] it was 24%; in test [11], 9.88% (active); in [12], 43.8%. For the same compound, the growth was 49.2% in [13]; 48% in test [14]; 46.4% in test [15]; 20.4% in test [16]; 44.6% in test [17]; 48.2% in [18]. For the same compound, the growth in [19] was 18.7%; in test [20], 53.5%.
`COc1ccc(Oc2nc(Nc3ccc(N4CCOCC4)cc3)ncc2NC(=O)Nc2cc(OC)cc(OC)c2)cc1`: the growth in [1] is 17.8%; in test [2], 73.1%; in test [3], -12.7% (active); in test [4], 47.8%; in [5] it was 28.4%; in [6], 17.4%. The growth in test [7] is 16.3%; in [8], 9.34% (active); in test [9], 65%; in [10] it was 36.8%; in [11] it was 50.7%; in [12], 54.3%. Besides, the growth in test [13] is 18.4%; in test [14], 60.9%; in test [15], 54.5%; in test [16] it was 57.4%; in [17], 37.8%; in test [18], 18.3%. In addition, the values for the growth in [19] and in [20] were 36.2% and 80.8%, respectively.
Turning to `C=CCC(CCCC)(C(=O)OCC)C(=O)OCC`, the growth in test [1] was 100%; in test [2], 114%; in test [3], 110%; in test [4], 85.3%; in test [5] it was 104%; in test [6], 102%. Besides, the growth in test [7] is 96.7%; in test [8], 111%; in test [9] it was 93.2%; in test [10], 108%; in test [11], 95.9%; in test [12] it was 94.8%. Further, the growth is 102% in test [13]; 106% in [14]; 116% in [15]; 117% in test [16]; 119% in [17]; 118% in test [18]. Moreover, the growth in test [19] is 127%; in [20], 108%.
